Among the data in PubChem BioAssay AID588397 (National Center for Advancing Translational Sciences (NCATS), 2011) are Potency values, retold here.

Values joined by “and” are separate entries in the source; they are usually repeats but may differ in a detail not shown here. Equal values may be shown once. Hit rate of the full screen: of about 1,300 compounds, about 1,000 (77%) were called active. Inconclusive results (about 7%) are left out. Calls follow the shape of the dose curve; as a rule, active = well fitted inhibition curve with a large enough effect; inconclusive = small, poorly fitted or top-dose-only effect; inactive = no such curve, though single readings can be large or run the other way. The set was probably picked from earlier hits. The list shows a part of the results.
Potency is read from the fitted curve at half-maximal effect.

The experiment is described as follows: qHTS of small molecules that selectively kill Giardia lamblia: Hit Validation.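 Also: viability measured as ATP content by luminescence so killing lowers signal; trophozoites exposed to compounds for 48 h anaerobically at 37 °C; nearly all actives have a fitted effect of over 65% in size.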 To be noted: Giardia lamblia trophozoite viability, dose-response; series mostly up to 38.3 µM. The essentials: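 Trophozoites 100 cells/well + cpd; 48 hrs, 37 deg C, anaerobic. ATPLite 1-Step added, 15-30 min RT, luminescence read (ATP-based viability).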
In general terms: In qHTS, concentration-response curves come from the screen itself.
Turning to `O=C(CC12CC3CC(CC(C3)C1)C2)N/N=C/c1ccc([N+](=O)[O-])o1`, the Potency is 918 nM (active).

`COc1ccccc1C(=O)C1CCCN(C(=O)c2ccco2)C1` (centres undefined): the Potency result was “inactive”.

On to `COc1ccc(-c2cn3ccsc3n2)cc1`, for which the Potency is 9180 nM (active).

As for `c1ccc(CCNc2ncnc3nc[nH]c23)cc1`, the Potency result was “inactive”.

With `Cc1cc(C)c(-n2[nH]nnc2=S)c(C)c1`, the Potency entry is “inactive”.

For the compound `Cc1ccc(C(=O)c2c3ccc(C(F)(F)F)cc3[n+]([O-])n2CCCN)cc1`, the Potency is 1030 nM (active).

On to `Cc1cc([N+](=O)[O-])nn1Cc1noc(C(=O)NCc2ccc3c(c2)OCO3)n1`, for which the Potency entry was “inactive”.

For the compound `O=C(Nc1ccc(-c2nc3ncccc3o2)cc1)c1ccc([N+](=O)[O-])o1`, the Potency is 1300 nM (active).

For `O=C(COC(=O)c1ccccc1)Nc1ncc([N+](=O)[O-])s1`, the Potency was 3650 nM (active).

For `Nc1nc(Cl)nc2c1ncn2C1CC(O)C(CO)O1` (centres undefined), the Potency was 115 nM (active).

Take `Cc1ncc([N+](=O)[O-])n1CC(O)CCl` (centres undefined): the Potency is 1160 nM (active).

As for `COc1cc2nc(N3CCCN(C)CC3)nc(NC3CCCCC3)c2cc1OC`, the Potency is 650 nM (active).

Regarding `COc1ccc(C(=O)c2c3ccc(C(F)(F)F)cc3[n+]([O-])n2CCCN)cc1`, the Potency is 1300 nM (active).

For the compound `Cc1ncc([N+](=O)[O-])n1CCN1C(=O)c2ccccc2C1=O`, the Potency was 650 nM (active).

Take `COc1ccc2cc(-c3cc(C(=O)OCC(=O)Nc4c(C)n(C)n(-c5ccccc5)c4=O)c4ccccc4n3)ccc2c1`: the Potency was 410 nM (active).

For the compound `COC(=O)[C@]1(C)N[C@H](CN(C)S(=O)(=O)c2ccc(-c3ccccc3)cc2)[C@@H]2C(=O)N(C)C(=O)[C@@H]21`, the Potency result is “inactive”.

Take `COc1ccc(-n2nc([N+](=O)[O-])c(=NCCc3cccc(C)c3)n2O)cc1`: the Potency was 1300 nM (active).

Turning to `COc1ccc(Cn2cnc([N+](=O)[O-])c2)cc1[N+](=O)[O-]`, the Potency was 3260 nM (active).

Consider `CN(C)c1ccc(N=Nc2ccccc2C(=O)O)cc1`, for which the Potency is 290 nM (active).

For the compound `O=C(N/N=C/c1ccc([N+](=O)[O-])s1)C(O)c1ccccc1` (centres undefined), the Potency is 2900 nM (active).

`COc1cc2nc(N3CCN(c4cc(C)ccc4C)CC3)nc(N)c2cc1OC`: the Potency is 4100 nM (active).

On to `Cc1ccc(OCC(=O)N(C)CC(=O)Nc2ccc(Cl)c(C(F)(F)F)c2)c([N+](=O)[O-])n1`, for which the Potency was 5790 nM (active).

In the case of `N#C/C(=C\c1ccc(O)c([N+](=O)[O-])c1)C(=O)NCc1ccccc1`, the Potency is 3260 nM (active).

As for `CC(NC(=O)C12CC3CC(CC(C3)C1)C2)C(=O)NN=Cc1ccc([N+](=O)[O-])o1` (centres undefined), the Potency is 1830 nM (active).

`N#Cc1ccccc1S(=O)(=O)N1CCN(C(=O)c2cn(-c3ccccc3)nc2-c2cccnc2)CC1`: the Potency is 6500 nM (active).

Regarding `CC(=O)NC(Cc1ccc(F)cc1)C(=O)NC1CCN(c2ncccc2[N+](=O)[O-])CC1` (centres undefined), the Potency was 1830 nM (active).

In the case of `Cc1cc(C)cc(NC(=O)c2ccc([N+](=O)[O-])o2)c1`, the Potency was 1030 nM (active).

With `CCOC(=O)c1c(C)[nH]c2c1-c1ccccc1C(=O)C2=O`, the Potency is 4100 nM (active).

On to `Cc1cccc(NC(=O)c2ccc([N+](=O)[O-])o2)c1C`, for which the Potency is 1830 nM (active).

On to `COc1ccc(OC)c(CCNC(=O)CSc2ccsc2[N+](=O)[O-])c1`, for which the Potency was 729 nM (active).

Turning to `Cc1cc(C(=O)N/N=C/c2ccc([N+](=O)[O-])s2)c2ccccc2n1`, the Potency is 2900 nM (active).

For `COC1C(OC(=O)/C=C/C=C/C=C/C=C/C(=O)O)CCC2(CO2)C1C1(C)OC1CC=C(C)C` (centres undefined) (tested in a mixture with another compound), the Potency is 1.5 nM (active).

For the compound `Cc1ccc(N/C(C(Cl)=C(Cl)Cl)=C(/Cl)[N+](=O)[O-])c(C)c1`, the Potency is 818 nM (active).

With `CC(=O)c1c(C)oc2c1C(=O)c1ccccc1C2=O`, the Potency is 4600 nM (active).

Consider `COC(=O)c1ccc(Cn2cc(C(F)(F)F)cc([N+](=O)[O-])c2=O)cc1`, for which the Potency is 4100 nM (active).

In the case of `COCc1ccc(C(=O)N2CCCC(C(=O)c3ccc(Cl)cc3C)C2)o1` (centres undefined), the Potency entry was “inactive”.

For `O=C(Nc1ccc2c(c1)OCCO2)c1cc(-c2ccccn2)nc2ccc(Br)cc12`, the Potency was 4100 nM (active).

Regarding `CCn1c(=O)n(CC)c2cc(N)ccc21`, the Potency entry is “inactive”.

Consider `CN(C)c1ccc(/C=C(/NC(=O)c2ccccc2)C(=O)N/N=C/c2ccc([N+](=O)[O-])c(O)c2)cc1`, for which the Potency was 2590 nM (active).

As for `O=C(Nc1ccccc1Cl)c1ccc([N+](=O)[O-])o1`, the Potency is 1300 nM (active).

On to `Cc1ccccc1/C=N/Nc1ccnc2cc(Cl)ccc12`, for which the Potency was 326 nM (active).

For `CC(=O)c1c(COC(=O)c2ccccc2Cl)nc2ccccc2[n+]1[O-]`, the Potency was 14500 nM (active).

`O=C(NCc1ccc(Cl)cc1)C1CCC(CNS(=O)(=O)c2ccccc2)CC1` (centres undefined): the Potency entry is “inactive”.

On to `COc1ccccc1NC(=O)c1ccc([N+](=O)[O-])o1`, for which the Potency was 1450 nM (active).

As to `COc1ccc(NC(=O)c2ccco2)c(NC(=O)c2ccc([N+](=O)[O-])cc2)c1`, the Potency is 4100 nM (active).

In the case of `O=C(N/N=C/c1ccc([N+](=O)[O-])o1)c1cn(-c2ccccc2)nc1-c1ccc(Cl)cc1`, the Potency is 1030 nM (active).

With `O=C(NCC(c1ccc(F)cc1)N1CCOCC1)c1ccc([N+](=O)[O-])o1` (centres undefined), the Potency was 1300 nM (active).

On to `O=[N+]([O-])c1ccc(CN2CCN(c3ccc(F)cc3)CC2)o1`, for which the Potency was 1030 nM (active).

`COCCn1c(C)cc(/C=C2/SC(=O)N(C(C)C(=O)OC)C2=O)c1C` (centres undefined): the Potency was 5790 nM (active).

On to `Cc1nc(C)c(C(=O)Nc2ncc([N+](=O)[O-])s2)o1`, for which the Potency was 1160 nM (active).

Regarding `CCOc1ccc2nc(NC(=O)c3c([N+](=O)[O-])cnn3CC)sc2c1`, the Potency is 1830 nM (active).

For `COC(=O)[C@@]1(Cc2ccc(OC)cc2)[C@H]2c3cc(C(=O)N4CCCC4)n(CCn4cc([N+](=O)[O-])nc4C)c3C[C@H]2CN1C(=O)c1ccccc1`, the Potency is 206 nM (active).

Turning to `CC(=O)c1cccc(NC(=O)c2ccc([N+](=O)[O-])o2)c1`, the Potency was 1160 nM (active).

For the compound `N/C(=N\c1nc2ccccc2o1)NC(=O)C(Cc1ccccc1)N1C(=O)c2ccccc2C1=O` (centres undefined), the Potency was 1830 nM (active).

As to `Nc1nc2ccccc2n1/N=C/c1ccc([N+](=O)[O-])s1`, the Potency was 410 nM (active).

`O=C(c1ccc([N+](=O)[O-])o1)N1CCN(Cc2ccccc2)CC1`: the Potency is 6500 nM (active).

Regarding `O=C(CN1C(=O)c2ccccc2S1(=O)=O)c1ccc2c(c1)OCCCO2`, the Potency was 1030 nM (active).

Take `O=C(N/N=C/c1ccc([N+](=O)[O-])o1)C1CCCC1`: the Potency was 516 nM (active).

Regarding `O=C(Nc1ccc(NC(=O)c2ccc([N+](=O)[O-])o2)cc1Cl)c1ccco1`, the Potency was 1030 nM (active).

As to `O=C(c1ccc([N+](=O)[O-])o1)N1CCCCCC1`, the Potency is 3650 nM (active).

Regarding `O=C1CSC(c2ccc(F)cc2)N1c1c(F)cccc1F` (centres undefined), the Potency result is “inactive”.

For the compound `O=C(/C=C/c1ccc2c(c1)OCO2)Nc1cccnc1`, the Potency was 4600 nM (active).

On to `CC(C)Cn1[nH]c2c3c(ccc2c1=O)C(=O)c1ccccc1C3=O`, for which the Potency was 1450 nM (active).

As for `Cn1c(CNC(=O)c2ccccc2F)cc2ccccc21`, the Potency entry is “inactive”.

In the case of `O=C(Cc1ccc(Cl)cc1)Nc1ncc([N+](=O)[O-])s1`, the Potency was 818 nM (active).

For `CC(C)(C)c1cc(C(=O)N/N=C/c2ccncc2)n[nH]1`, the Potency entry was “inactive”.

Regarding `COCCCn1[nH]c2c3c(ccc2c1=O)C(=O)c1ccccc1C3=O`, the Potency is 1030 nM (active).

Take `COc1cc2c(cc1OC)CN(Cc1cc(=O)oc3c(C)c(C)ccc13)CC2`: the Potency result is “inactive”.

In the case of `CCOCCOc1nc2c(c(=O)n(C)c(=O)n2C)n1Cc1ccc(C)cc1`, the Potency entry was “inactive”.

Consider `O=C(Nc1ccc(OCC(=O)N2CCOCC2)cc1)c1ccccc1F`, for which the Potency was 7290 nM (active).

Take `O=C(N=Nc1c(O)[nH]c2ccccc12)c1cccs1`: the Potency is 3650 nM (active).

Take `O=C(NCc1ccccn1)C1CCCN(S(=O)(=O)c2cc(Cl)ccc2Cl)C1` (centres undefined): the Potency is 1030 nM (active).

As for `O=C(Oc1cccc2c(O)cccc12)c1ccccc1Cl`, the Potency result was “inactive”.

On to `COc1cc(C(=O)/C=C/c2cccnc2)c([N+](=O)[O-])cc1OC`, for which the Potency is 4600 nM (active).

`O=[N+]([O-])c1ccc2nc(CO)[nH]c2c1`: the Potency is 2310 nM (active).

As for `Cc1ncc([N+](=O)[O-])n1CCO`, the Potency was 4.1 µM (active) and 4.6 µM (active).

Consider `COc1ccc(CCNc2oc(COc3ccc(Br)cc3)nc2C#N)cc1OC`, for which the Potency entry was “inactive”.

With `O=C(CSc1cccc[n+]1[O-])Nc1cc2c(cc1Cl)C(=O)c1ccccc1C2=O`, the Potency is 2900 nM (active).

For `COc1ccccc1NC(=O)COc1cccnc1[N+](=O)[O-]`, the Potency was 6500 nM (active).

In the case of `CC(=O)Nc1ccc(NC(=O)c2c([N+](=O)[O-])cnn2C)cc1`, the Potency is 1300 nM (active).

As for `N/C(=N\N=Cc1ccc2c(c1)OCO2)NN=Cc1ccc2c(c1)OCO2`, the Potency is 4100 nM (active).

With `O=C(NNC(=O)c1ccncc1)Nc1cccc([N+](=O)[O-])c1`, the Potency result was “inactive”.

Consider `CCOc1cc(C=O)ccc1OCCn1c([N+](=O)[O-])cnc1C`, for which the Potency is 650 nM (active).

Consider `O=C(COc1cccnc1[N+](=O)[O-])Nc1c(Cl)cccc1Cl`, for which the Potency is 3260 nM (active).

In the case of `Cc1nn2c3cc(N4CCOCC4)ccc3nc2c2ccccc12`, the Potency was 1030 nM (active).

As to `C[C@H](CO)N1C[C@H](C)[C@H](CN(C)C(=O)Nc2ccc(C(F)(F)F)cc2)Oc2c(NC(=O)c3ccncc3)cccc2C1=O`, the Potency entry is “inactive”.

For the compound `CC(CSc1nnnn1-c1ccccc1)Cn1c(N2CCCC2)nc2c1c(=O)[nH]c(=O)n2C` (centres undefined), the Potency was 183 nM (active).

For the compound `Cc1onc(-c2ccccc2)c1C(=O)N/N=C/c1ccc([N+](=O)[O-])c(O)c1`, the Potency is 3260 nM (active).

Turning to `O=C(Nc1ccc2c(c1)OCCO2)c1ccc(Br)o1`, the Potency was 5160 nM (active).

Consider `O=c1c([N+](=O)[O-])cc(C(F)(F)F)cn1Cc1c(Cl)cccc1Cl`, for which the Potency is 1300 nM (active).

As to `c1ccc(-c2cn3nc(-c4ccccc4)sc3n2)cc1`, the Potency was 918 nM (active).

For `COc1ccc(C(=O)NC2CCN(S(=O)(=O)c3ccc(F)cc3)CC2)cc1`, the Potency result is “inactive”.

`O=C(c1cccc(F)c1)N1CCN(c2ccc([N+](=O)[O-])c3cccnc23)CC1`: the Potency was 3260 nM (active).

On to `CC(=O)c1ccc(NC(=O)c2ccc([N+](=O)[O-])o2)cc1`, for which the Potency is 818 nM (active).
